Source: PubChem BioAssay (NCI)
The panel holds about 83,000 compounds, 20% with a hit somewhere; the sample as a whole holds those more often.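 48-hour exposure, single concentration, 96-well plates; percent growth endpoint where 0 means no net growth. Active: below 10.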 Active and inactive are the calls of the source.

Key:
Experiment in all cases: NCI-60 one-dose screen, 48 h (100 = growth as untreated, 0 = no growth, -100 = all killed)
Details in all cases: 10 µM unless noted
DU-145 prostate = test system: DU-145 prostate
K-562 leukemia = test system: K-562 leukemia
MALME-3M melanoma = test system: MALME-3M melanoma
MDA-MB-231 breast = test system: MDA-MB-231 breast
RXF 393 renal = test system: RXF 393 renal
SF-268 CNS = test system: SF-268 CNS
SF-295 CNS = test system: SF-295 CNS
UACC-257 melanoma = test system: UACC-257 melanoma
M14 melanoma = test system: M14 melanoma
HCT-15 colon = test system: HCT-15 colon
HT29 colon = test system: HT29 colon
SNB-75 CNS = test system: SNB-75 CNS
SNB-19 CNS = test system: SNB-19 CNS
U251 CNS = test system: U251 CNS
PC-3 prostate = test system: PC-3 prostate
UACC-62 melanoma = test system: UACC-62 melanoma
LOX IMVI melanoma = test system: LOX IMVI melanoma
SK-MEL-28 melanoma = test system: SK-MEL-28 melanoma
SK-MEL-5 melanoma = test system: SK-MEL-5 melanoma
SF-539 CNS = test system: SF-539 CNS

Measured: growth

C=C1CCC2C3(C)COC(c4cccc(Cl)c4)OC3CCC2(C)C1/C=C/C1=CCOC1=O (stereo not given)
inactive: DU-145 prostate 79.1% | K-562 leukemia 24.3% | MALME-3M melanoma 84.6% | MDA-MB-231 breast 80.1% | RXF 393 renal 80.9% | SF-268 CNS 83.7% | SF-295 CNS 45.7% | UACC-257 melanoma 57.4% | M14 melanoma 83.6% | HCT-15 colon 59.1% | HT29 colon 56.9% | SNB-75 CNS 86.5% | SNB-19 CNS 77.3% | U251 CNS 69.4% | PC-3 prostate 44.2% | UACC-62 melanoma 62.6% | LOX IMVI melanoma 52.1% | SK-MEL-28 melanoma 78.8%

COc1ccc2nc3cc(Cl)ccc3c(N3CCN(c4ccnc(N5CCN(C)CC5)n4)CC3)c2c1
active: DU-145 prostate 3.84% | K-562 leukemia -36.1% | HCT-15 colon -23.2% | HT29 colon -69.4% | LOX IMVI melanoma -62.5%
inactive: MALME-3M melanoma 83.8% | MDA-MB-231 breast 28.3% | RXF 393 renal 10.5% | SF-268 CNS 52.8% | SF-295 CNS 93.9% | UACC-257 melanoma 90.7% | M14 melanoma 58.5% | SNB-75 CNS 90.6% | SNB-19 CNS 94.5% | U251 CNS 46.1% | PC-3 prostate 63.4% | UACC-62 melanoma 94.1% | SK-MEL-28 melanoma 28.7%

CCOc1ccc(Nc2nc(-c3c(C)nc4ncccn34)cs2)cc1
inactive: MALME-3M melanoma 52.8% | SF-268 CNS 28.4% | SF-295 CNS 17.1% | UACC-257 melanoma 78.8% | M14 melanoma 21.1% | HCT-15 colon 15.4% | SNB-75 CNS 22.9% | SNB-19 CNS 33.4% | UACC-62 melanoma 10.6% | LOX IMVI melanoma 23.1% | SK-MEL-28 melanoma 39%
active: DU-145 prostate 0.86% | K-562 leukemia 4.04% | MDA-MB-231 breast -12.5% | RXF 393 renal -1.2% | HT29 colon 4.76% | U251 CNS 4.82% | SK-MEL-5 melanoma -11.6%

Oc1cc(O)c2c(=S)cc(-c3ccc(Cl)cc3)oc2c1
active: SK-MEL-5 melanoma 3.09%
inactive: DU-145 prostate 36.9% | K-562 leukemia 28.2% | MALME-3M melanoma 22.7% | MDA-MB-231 breast 21.6% | RXF 393 renal 64.6% | SF-268 CNS 36.8% | SF-295 CNS 91.4% | UACC-257 melanoma 32.9% | M14 melanoma 31.4% | HCT-15 colon 25.4% | HT29 colon 92.8% | SNB-19 CNS 17.5% | U251 CNS 19.6% | PC-3 prostate 28.4% | UACC-62 melanoma 22.6% | LOX IMVI melanoma 38.6% | SK-MEL-28 melanoma 40.5%

CS(CCCCN=C=S)=NC(=O)c1c(F)c(F)c(F)c(F)c1F (stereo not given)
inactive: DU-145 prostate 41.4% | K-562 leukemia 22.5% | MALME-3M melanoma 44.8% | MDA-MB-231 breast 67.9% | RXF 393 renal 41.9% | SF-268 CNS 86.8% | SF-295 CNS 102% | UACC-257 melanoma 61.5% | M14 melanoma 62.8% | HCT-15 colon 37.3% | HT29 colon 57.6% | SNB-75 CNS 74.3% | SNB-19 CNS 91.9% | U251 CNS 80.3% | PC-3 prostate 95.8% | UACC-62 melanoma 51.9% | LOX IMVI melanoma 28.3% | SK-MEL-28 melanoma 85.9%

Cc1ccc(Nc2nc(N)nc(Nc3ccc4ccccc4c3)n2)cc1
inactive: DU-145 prostate 58.5% | K-562 leukemia 20.2% | MALME-3M melanoma 83.9% | MDA-MB-231 breast 47.9% | RXF 393 renal 27.3% | SF-268 CNS 46.3% | SF-295 CNS 53.3% | UACC-257 melanoma 54.3% | M14 melanoma 44% | HT29 colon 11.2% | SNB-75 CNS 25% | SNB-19 CNS 61.7% | U251 CNS 17.7% | PC-3 prostate 32.7% | SK-MEL-5 melanoma 47.7% | UACC-62 melanoma 18.4% | LOX IMVI melanoma 38.2% | SK-MEL-28 melanoma 62%

Cc1ccccc1CCO
inactive: DU-145 prostate 111% | K-562 leukemia 114% | MALME-3M melanoma 92.5% | MDA-MB-231 breast 110% | RXF 393 renal 104% | SF-268 CNS 101% | SF-295 CNS 99.6% | UACC-257 melanoma 89.4% | M14 melanoma 98.3% | HT29 colon 76.4% | SNB-75 CNS 102% | SNB-19 CNS 108% | U251 CNS 98.6% | PC-3 prostate 97.6% | SK-MEL-5 melanoma 102% | UACC-62 melanoma 108% | LOX IMVI melanoma 103% | SK-MEL-28 melanoma 99.9%

COc1ccc(/C=C2\N=C3Sc4cc(Cl)ccc4C(=O)N3C2=O)cc1
inactive: DU-145 prostate 110% | K-562 leukemia 94.1% | MALME-3M melanoma 101% | MDA-MB-231 breast 100% | RXF 393 renal 106% | SF-268 CNS 106% | SF-539 CNS 98.7% | M14 melanoma 99.6% | HCT-15 colon 102% | HT29 colon 104% | SNB-75 CNS 76.8% | SNB-19 CNS 101% | PC-3 prostate 85.5% | SK-MEL-5 melanoma 99.8% | UACC-62 melanoma 98% | LOX IMVI melanoma 98.8% | SK-MEL-28 melanoma 103%

CCN(CC)CCCC(C)N/C(=C1\C(=O)NC(=O)\C1=C(/NC(C)CCCN(CC)CC)c1cccc(OC)c1)c1cccc(OC)c1 (stereo not given)
inactive: SNB-75 CNS 30.5% | SNB-19 CNS 23.6%
active: DU-145 prostate 4.62% | K-562 leukemia -24.6% | MALME-3M melanoma -84.2% | MDA-MB-231 breast -50.9% | RXF 393 renal -20.8% | SF-268 CNS -24% | SF-539 CNS -80.6% | M14 melanoma -75.1% | HCT-15 colon 5.33% | HT29 colon -54.8% | PC-3 prostate -3.13% | SK-MEL-5 melanoma -91% | UACC-62 melanoma -14.7% | LOX IMVI melanoma -68.5% | SK-MEL-28 melanoma -83%
